# Laboratory results as given in the supplement of paper PMC9794691.
# ± gives the standard deviation of the averaged measurements.
# Tested on: PC9
# Assay: area under confluence curve of osimertinib + compound combination regimen (DTP regrowth); compare to osimertinib-only DTP control AUC of the same experiment (AUC (confluence x time, arbitrary))
# Protocol: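 compare to osimertinib-only DTP control AUC of the same experiment; Long-term drug-tolerant persister (DTP) screen in EGFR-mutant NSCLC cell lines in 48-well plates. The test compound was given at one fixed dose with osimertinib, either upfront (from day 0 to the DTP stage at 10-21 days, then drug-free medium) or sequentially (osimertinib alone to the DTP stage, then the test compound). IncuCyte confluence was tracked until osimertinib-only controls regrew, and AUC was computed in Prism. AUC scale depends on experiment duration, so each row carries the same-experiment osimertinib-only DTP and DMSO control AUCs; combination activity = control minus combo AUC. Osimertinib dose not stated.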
# [1] = test compound dose 1000 nM, dosing schedule: sequential, osimertinib-only DTP control AUC in same experiment: 12535, DMSO control AUC in same experiment: 43316
# [2] = test compound dose 1000 nM, dosing schedule: upfront, osimertinib-only DTP control AUC in same experiment: 15354, DMSO control AUC in same experiment: 43316
smiles,measurement,setting,value
Cc1nc(-c2nc(-c3ccc(OC(F)(F)F)cc3)no2)nn1Cc1cccc(N2CCC(S(C)(=O)=O)CC2)c1 + C=CC(=O)Nc1cc(Nc2nccc(-c3cn(C)c4ccccc34)n2)c(OC)cc1N(C)CCN(C)C [osimertinib],area under confluence curve,"test compound dose 10 nM, dosing schedule: sequential, osimertinib-only DTP control AUC in same experiment: 11178, DMSO control AUC in same experiment: 18385",9950
same,area under confluence curve,"test compound dose 10 nM, dosing schedule: sequential, osimertinib-only DTP control AUC in same experiment: 12231, DMSO control AUC in same experiment: 19076",3870
same,area under confluence curve,"test compound dose 10 nM, dosing schedule: upfront, osimertinib-only DTP control AUC in same experiment: 16535, DMSO control AUC in same experiment: 19076",12500
same,area under confluence curve,"test compound dose 10 nM, dosing schedule: upfront, osimertinib-only DTP control AUC in same experiment: 16887, DMSO control AUC in same experiment: 18385",15300
Cc1nc(Nc2ncc(C(=O)Nc3c(C)cccc3Cl)s2)cc(N2CCN(CCO)CC2)n1 [Dasatinib] + C=CC(=O)Nc1cc(Nc2nccc(-c3cn(C)c4ccccc34)n2)c(OC)cc1N(C)CCN(C)C [osimertinib],area under confluence curve,"test compound dose 30 nM, dosing schedule: sequential, osimertinib-only DTP control AUC in same experiment: 10175, DMSO control AUC in same experiment: 27958",2120
same,area under confluence curve,"test compound dose 30 nM, dosing schedule: sequential, osimertinib-only DTP control AUC in same experiment: 12589, DMSO control AUC in same experiment: 28243",1440
same,area under confluence curve,"test compound dose 30 nM, dosing schedule: upfront, osimertinib-only DTP control AUC in same experiment: 16088, DMSO control AUC in same experiment: 28243",1770
same,area under confluence curve,"test compound dose 30 nM, dosing schedule: upfront, osimertinib-only DTP control AUC in same experiment: 16134, DMSO control AUC in same experiment: 27958",2420
C[C@@]1(C(=O)Nc2ccc(F)nc2)CCCN1c1nc(Nc2cc(C3CC3)n[nH]2)c2cccn2n1 + C=CC(=O)Nc1cc(Nc2nccc(-c3cn(C)c4ccccc34)n2)c(OC)cc1N(C)CCN(C)C [osimertinib],area under confluence curve,"test compound dose 100 nM, dosing schedule: sequential, osimertinib-only DTP control AUC in same experiment: 1963, DMSO control AUC in same experiment: 30580",219 ± 17
same,area under confluence curve,"test compound dose 100 nM, dosing schedule: sequential, osimertinib-only DTP control AUC in same experiment: 12502, DMSO control AUC in same experiment: 49143",7400
same,area under confluence curve,"test compound dose 100 nM, dosing schedule: sequential, osimertinib-only DTP control AUC in same experiment: 14708, DMSO control AUC in same experiment: 21341",3460
same,area under confluence curve,"test compound dose 100 nM, dosing schedule: upfront, osimertinib-only DTP control AUC in same experiment: 8618, DMSO control AUC in same experiment: 30580",4520 ± 430
same,area under confluence curve,"test compound dose 100 nM, dosing schedule: upfront, osimertinib-only DTP control AUC in same experiment: 21313, DMSO control AUC in same experiment: 21341",7730
same,area under confluence curve,"test compound dose 100 nM, dosing schedule: upfront, osimertinib-only DTP control AUC in same experiment: 28310, DMSO control AUC in same experiment: 49143",13100
COC(=O)c1ccc([C@H]2c3[nH]c4ccccc4c3C[C@H](C(=O)OC)N2C(=O)CCl)cc1 + C=CC(=O)Nc1cc(Nc2nccc(-c3cn(C)c4ccccc34)n2)c(OC)cc1N(C)CCN(C)C [osimertinib],area under confluence curve,"test compound dose 100 nM, dosing schedule: sequential, osimertinib-only DTP control AUC in same experiment: 8716, DMSO control AUC in same experiment: 45737",655
same,area under confluence curve,"test compound dose 100 nM, dosing schedule: sequential, osimertinib-only DTP control AUC in same experiment: 10175, DMSO control AUC in same experiment: 27958",1250
same,area under confluence curve,"test compound dose 100 nM, dosing schedule: sequential, osimertinib-only DTP control AUC in same experiment: 14030, DMSO control AUC in same experiment: 30326",1840
same,area under confluence curve,"test compound dose 100 nM, dosing schedule: upfront, osimertinib-only DTP control AUC in same experiment: 11096, DMSO control AUC in same experiment: 45737",12700
same,area under confluence curve,"test compound dose 100 nM, dosing schedule: upfront, osimertinib-only DTP control AUC in same experiment: 16134, DMSO control AUC in same experiment: 27958",13900
same,area under confluence curve,"test compound dose 100 nM, dosing schedule: upfront, osimertinib-only DTP control AUC in same experiment: 20885, DMSO control AUC in same experiment: 30326",13600
COc1nnc2ccc(N3CCC(c4ccc(OCCN5CCN(C)C(=O)[C@H]5C)cc4)CC3)nn12 + C=CC(=O)Nc1cc(Nc2nccc(-c3cn(C)c4ccccc34)n2)c(OC)cc1N(C)CCN(C)C [osimertinib],area under confluence curve,"test compound dose 300 nM, dosing schedule: sequential, osimertinib-only DTP control AUC in same experiment: 3562, DMSO control AUC in same experiment: 31840",2500
same,area under confluence curve,"test compound dose 300 nM, dosing schedule: sequential, osimertinib-only DTP control AUC in same experiment: 10968, DMSO control AUC in same experiment: 21594",7840
same,area under confluence curve,"test compound dose 300 nM, dosing schedule: sequential, osimertinib-only DTP control AUC in same experiment: 12231, DMSO control AUC in same experiment: 19076",5480
same,area under confluence curve,"test compound dose 300 nM, dosing schedule: sequential, osimertinib-only DTP control AUC in same experiment: 12891, DMSO control AUC in same experiment: 44384",2120
same,area under confluence curve,"test compound dose 300 nM, dosing schedule: upfront, osimertinib-only DTP control AUC in same experiment: 16535, DMSO control AUC in same experiment: 19076",15300
same,area under confluence curve,"test compound dose 300 nM, dosing schedule: upfront, osimertinib-only DTP control AUC in same experiment: 16570, DMSO control AUC in same experiment: 44384",19700
same,area under confluence curve,"test compound dose 300 nM, dosing schedule: upfront, osimertinib-only DTP control AUC in same experiment: 17834, DMSO control AUC in same experiment: 21594",15800
same,area under confluence curve,"test compound dose 300 nM, dosing schedule: upfront, osimertinib-only DTP control AUC in same experiment: 19015, DMSO control AUC in same experiment: 31840",27400
Cn1cnc2c(F)c(Nc3ccc(Br)cc3Cl)c(C(=O)NOCCO)cc21 [Selumetinib] + C=CC(=O)Nc1cc(Nc2nccc(-c3cn(C)c4ccccc34)n2)c(OC)cc1N(C)CCN(C)C [osimertinib],area under confluence curve,"test compound dose 300 nM, dosing schedule: sequential, osimertinib-only DTP control AUC in same experiment: 14554, DMSO control AUC in same experiment: 49189",10400
same,area under confluence curve,"test compound dose 300 nM, dosing schedule: upfront, osimertinib-only DTP control AUC in same experiment: 24473, DMSO control AUC in same experiment: 49189",11200
C[C@@H](Nc1cc(F)cc(F)c1)c1cc(C(=O)N(C)C)cc2c(=O)cc(N3CCOCC3)oc12 + C=CC(=O)Nc1cc(Nc2nccc(-c3cn(C)c4ccccc34)n2)c(OC)cc1N(C)CCN(C)C [osimertinib],area under confluence curve,"test compound dose 1000 nM, dosing schedule: sequential, osimertinib-only DTP control AUC in same experiment: 1963, DMSO control AUC in same experiment: 30580",1970 ± 150
same,area under confluence curve,"test compound dose 1000 nM, dosing schedule: sequential, osimertinib-only DTP control AUC in same experiment: 10725, DMSO control AUC in same experiment: 30578",4550
same,area under confluence curve,[1],4790
same,area under confluence curve,"test compound dose 1000 nM, dosing schedule: sequential, osimertinib-only DTP control AUC in same experiment: 15163, DMSO control AUC in same experiment: 28684",5770
same,area under confluence curve,"test compound dose 1000 nM, dosing schedule: upfront, osimertinib-only DTP control AUC in same experiment: 8618, DMSO control AUC in same experiment: 30580",4780 ± 250
same,area under confluence curve,"test compound dose 1000 nM, dosing schedule: upfront, osimertinib-only DTP control AUC in same experiment: 10245, DMSO control AUC in same experiment: 30578",8450
same,area under confluence curve,[2],8140
same,area under confluence curve,"test compound dose 1000 nM, dosing schedule: upfront, osimertinib-only DTP control AUC in same experiment: 21337, DMSO control AUC in same experiment: 28684",7910
Cc1onc(C(=O)N2CCN(C(c3ccc(Cl)cc3)c3ccc(Cl)cc3)CC2)c1[N+](=O)[O-] + C=CC(=O)Nc1cc(Nc2nccc(-c3cn(C)c4ccccc34)n2)c(OC)cc1N(C)CCN(C)C [osimertinib],area under confluence curve,"test compound dose 1000 nM, dosing schedule: sequential, osimertinib-only DTP control AUC in same experiment: 8716, DMSO control AUC in same experiment: 45737",823
same,area under confluence curve,"test compound dose 1000 nM, dosing schedule: upfront, osimertinib-only DTP control AUC in same experiment: 11096, DMSO control AUC in same experiment: 45737",19300
Cc1nc(N2CCC3(CC2)CO[C@@H](C)[C@H]3N)c(CO)nc1-c1cccc(Cl)c1Cl + C=CC(=O)Nc1cc(Nc2nccc(-c3cn(C)c4ccccc34)n2)c(OC)cc1N(C)CCN(C)C [osimertinib],area under confluence curve,"test compound dose 1000 nM, dosing schedule: sequential, osimertinib-only DTP control AUC in same experiment: 10671, DMSO control AUC in same experiment: 21678",9600
same,area under confluence curve,"test compound dose 1000 nM, dosing schedule: sequential, osimertinib-only DTP control AUC in same experiment: 13130, DMSO control AUC in same experiment: 20567",7660
same,area under confluence curve,"test compound dose 1000 nM, dosing schedule: upfront, osimertinib-only DTP control AUC in same experiment: 18577, DMSO control AUC in same experiment: 20567",13500
same,area under confluence curve,"test compound dose 1000 nM, dosing schedule: upfront, osimertinib-only DTP control AUC in same experiment: 19512, DMSO control AUC in same experiment: 21678",10500
C[C@@H](c1ccc2nccn2c1)n1nnc2ncc(-c3cnn(C)c3)nc21 [Savolitinib] + C=CC(=O)Nc1cc(Nc2nccc(-c3cn(C)c4ccccc34)n2)c(OC)cc1N(C)CCN(C)C [osimertinib],area under confluence curve,[1],7800
same,area under confluence curve,[2],11900
